In PubChem BioAssay:
Values joined by “and” are separate entries in the source; they are usually repeats but may differ in a detail not shown here. Identical values can stand only once. Active and inactive are the calls of the source.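 Rule for the calls, unless noted: active = inhibition at or above 50% relative to wild type and mutant plate controls; inactive = inhibition below 50%.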

Legend:
[1] = inhibitors of Chlamydomonas gravitaxis, primary screen, whole organism, Chlamydomonas reinhardtii, WT vs cilia-less mutant, absorbance, 96-well (AID 463189); settings: OD600 absorbance, 2 days, at 10 µM, stronger effect = higher value;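 note: 0% = wild type cc124 cells in DMSO and 100% = ciliumless bld1 mutant cells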
[2] = inhibitors of mutant huntingtin aggregation, primary screen, imaging, exon1htt(103Q)mCFP cells, high-content imaging (AID 483;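 active = visual image review flags a hit and inhibition of aggregation exceeds 20%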;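 note: compound exposure lasted 3 days before fixation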;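 for nuclei count: percent of the per-plate median nuclei count of sample wells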); settings: exon1htt(103Q)mCFP cell line, aggregate imaging, at 2 µM; inhibition of aggregation: stronger effect = higher value; nuclei count: measured here: cell count, toxicity
[3] = inhibitors of E-selectin induction by TNFa, primary screen, imaging, HUVEC, immunofluorescence, MLSMR starter and 10KST1 sets (AID 487;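 active = visually confirmed hit in the image check and inhibition above 20%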;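 for inhibition: signal is fraction of cell area covered by stained E-selectin grains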;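 for nuclei count: 100% = median nuclei count of all wells on the same plate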); settings: HUVEC TNFalpha-induced E-selectin immunofluorescence imaging, at 2 µM; inhibition: stronger effect = higher value; nuclei count: measured here: cell number, toxicity
[4] = DUSP6 inhibitors restoring Erk phosphorylation by chemical complementation, primary imaging in DUSP6-transfected HeLa (AID 609;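 active = compounds giving at least 50% inhibition in the cell-based MKP-3 phosphatase rescue imaging test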;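 for inhibition: phospho-Erk level distribution per well compared with pooled transfected vehicle control wells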); settings: HeLa MKP-3 transfected, phospho-Erk imaging KS statistic, at 10 µM, cells stimulated with TPA for 15 min
[5] = molecular target: Dual specificity protein phosphatase 6 (Homo sapiens) (UniProt Q16828); test: as above; settings: HeLa MKP-3 transfected, phospho-Erk imaging KS statistic; at 10 µM; stronger effect = higher value; cells stimulated with TPA for 15 min
Dual specificity protein phosphatase 6 (Homo sapiens), sequence (Q16828 whole entry, looked up): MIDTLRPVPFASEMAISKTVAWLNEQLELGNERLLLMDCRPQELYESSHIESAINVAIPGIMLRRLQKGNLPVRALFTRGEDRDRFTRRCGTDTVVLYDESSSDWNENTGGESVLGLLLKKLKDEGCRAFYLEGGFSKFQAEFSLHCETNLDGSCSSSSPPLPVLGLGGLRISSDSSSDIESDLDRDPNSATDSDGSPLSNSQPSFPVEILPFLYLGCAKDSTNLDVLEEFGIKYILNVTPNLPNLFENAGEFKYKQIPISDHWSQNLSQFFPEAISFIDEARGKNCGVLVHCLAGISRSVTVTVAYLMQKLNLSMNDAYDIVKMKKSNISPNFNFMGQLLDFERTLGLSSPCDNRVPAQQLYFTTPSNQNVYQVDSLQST

[6] = molecular target: Voltage-gated potassium channel subunit beta-2 (Rattus norvegicus) (UniProt P62483); test: KvBeta enzyme negative modulators, primary screen, biochemical, NADPH fluorescence (AID 622;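 active = fluorescence slope higher than the sample average by over 3 SD, cut at about -0.22 in these data, passing the limit was not always enough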;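 note: slope of raw intensity against log time taken from 70 to 1610 s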); settings: recombinant KvBeta, 4-cyanobenzaldehyde reduction, at 10 µM, stronger effect = higher value
Voltage-gated potassium channel subunit beta-2 (Rattus norvegicus), sequence (P62483 whole entry, looked up): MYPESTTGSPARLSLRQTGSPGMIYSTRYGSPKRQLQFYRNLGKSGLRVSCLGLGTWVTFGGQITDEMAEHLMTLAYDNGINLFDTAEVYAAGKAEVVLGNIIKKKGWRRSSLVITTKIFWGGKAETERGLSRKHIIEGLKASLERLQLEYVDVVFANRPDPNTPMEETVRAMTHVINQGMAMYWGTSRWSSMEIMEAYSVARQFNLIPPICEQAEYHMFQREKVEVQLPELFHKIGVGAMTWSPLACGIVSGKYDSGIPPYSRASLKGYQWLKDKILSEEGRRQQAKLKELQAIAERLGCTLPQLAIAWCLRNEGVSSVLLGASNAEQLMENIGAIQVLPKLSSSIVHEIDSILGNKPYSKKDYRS

[7] = molecular target: Voltage-gated potassium channel subunit beta-2 (Rattus norvegicus) (UniProt P62483); test: KvBeta positive modulators, primary screen, biochemical, NADPH fluorescence (AID 623;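 active = NADPH fluorescence slope more negative than the mean of all samples by about 3 SD, 99.7% confidence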;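 note: fluorescence intensity change per second fitted from 20 to 320 s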); settings: Recombinant KvBeta, NADPH fluorescence decrease slope, 10 min; at 10 µM; stronger effect = lower value
[8] = molecular target: Alpha-2C adrenergic receptor (Homo sapiens) (UniProt P18825); test: modulators of alpha2C/GIRK thallium flux, primary screen, cell-based, HEK293 alpha2C/GIRK1/2 (AID 624;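 active = fluorescence slope after compound addition differing from the mean of all screened samples at 99.7% confidence, in either direction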;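 note: slope of fluorescence ratio to pre-addition baseline per second over 15 to 24 s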); settings: thallium flux BTC fluorescence, at 10 µM, actives lie on both sides
Alpha-2C adrenergic receptor (Homo sapiens), sequence (P18825 whole entry, looked up): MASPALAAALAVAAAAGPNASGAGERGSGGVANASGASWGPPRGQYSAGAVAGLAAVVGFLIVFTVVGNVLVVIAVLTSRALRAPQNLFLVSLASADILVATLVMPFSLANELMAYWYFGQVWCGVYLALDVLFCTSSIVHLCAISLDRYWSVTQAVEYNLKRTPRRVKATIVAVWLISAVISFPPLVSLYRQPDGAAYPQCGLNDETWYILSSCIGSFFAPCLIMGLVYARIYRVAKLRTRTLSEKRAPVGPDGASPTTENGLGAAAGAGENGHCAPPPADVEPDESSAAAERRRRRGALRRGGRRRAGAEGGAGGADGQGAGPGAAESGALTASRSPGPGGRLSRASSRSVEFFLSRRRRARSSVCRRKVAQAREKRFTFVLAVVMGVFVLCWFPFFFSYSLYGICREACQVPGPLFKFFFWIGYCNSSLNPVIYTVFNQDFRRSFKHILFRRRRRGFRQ

[9] = inhibitors of larval lipid processing in zebrafish, primary screen, whole organism, PED6 fluorescence, gall bladder and intestine (AID 686;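 active = a full or partial loss of lipid-probe fluorescence in the fish gall bladder, intestine or both, judged by eye; inactive = no fluorescence loss, or compound toxic to the fish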;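 note: larvae 5 to 7 days old with five fish per well; signal comes from phospholipase A2 cleavage of quenched PED6 carried via bile; overnight exposure to compound and PED6 before scoring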); settings: Zebrafish larvae PED6 lipid processing, fluorescence scoring; screened at 20 µM (by protocol)
[10] = inhibitors of Sendai virus-induced IRF3 signaling, primary screen, TLR/RLR signaling modifier project, cell-based, Sendai virus stimulus, luciferase, 10K MLSCN set (AID 602276;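 active = inhibition at or above 50% at 10 µM; inactive = inhibition below 50%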;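 note: firefly luciferase from ISG56 promoter only with Renilla not read in this screen; 0% = Sendai virus plus DMSO and 100% = medium plus DMSO without virus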); settings: HEK293 RL24 IRF3 luciferase reporter, at 10 µM, stronger effect = higher value
[11] = inhibitors of poly I:C-induced TLR3 signaling, primary screen, cell-based, poly I:C stimulus, luciferase, 10K MLSCN set (AID 602277;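 active = inhibition of the reporter signal at or above 50%; inactive = inhibition below 50%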); settings: HEK293-TLR3 RL24 IRF3 luciferase reporter, at 10 µM, stronger effect = higher value
[12] = molecular target: Muscarinic acetylcholine receptor M4 (Homo sapiens) (UniProt P08173); test: compounds altering M4/GIRK thallium flux, either direction, primary screen, M4 allosteric agonist project, cell-based, HEK293 M4/GIRK, BTC-AM (AID 625;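 active = fluorescence slope after compound addition differing from the mean of all tested samples at 99.7% confidence, mostly higher but some lower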;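 note: thallium influx through GIRK channels coupled to M4 in HEK293 cells with BTC-AM dye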); settings: at 10 µM, actives lie on both sides
Muscarinic acetylcholine receptor M4 (Homo sapiens), sequence (P08173 whole entry, looked up): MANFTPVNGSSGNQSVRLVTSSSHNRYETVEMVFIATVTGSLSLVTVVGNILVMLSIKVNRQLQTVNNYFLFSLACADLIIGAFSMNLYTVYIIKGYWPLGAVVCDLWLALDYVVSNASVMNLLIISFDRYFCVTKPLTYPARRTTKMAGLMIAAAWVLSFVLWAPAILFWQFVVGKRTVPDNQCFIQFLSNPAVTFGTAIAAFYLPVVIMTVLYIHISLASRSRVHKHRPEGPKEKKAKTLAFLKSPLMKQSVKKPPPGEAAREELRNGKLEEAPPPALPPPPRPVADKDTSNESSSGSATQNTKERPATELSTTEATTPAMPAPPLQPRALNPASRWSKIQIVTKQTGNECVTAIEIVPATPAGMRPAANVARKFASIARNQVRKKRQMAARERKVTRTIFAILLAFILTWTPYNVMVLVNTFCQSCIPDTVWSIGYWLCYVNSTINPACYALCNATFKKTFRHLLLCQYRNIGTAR

[13] = measured here: cell density z-score
[14] = measured here: nuclear c-Myc green intensity z-score
[15] = measured here: nuclear pErk red intensity z-score, stronger effect = higher value

Structure (SMILES): Cc1cccc(C)c1OCC(N)C(C)C (stereo unspecified)
- inhibition [1]: 9.25% (inactive)

Structure (SMILES): Cc1cccc(C(=O)NCN2CCN(c3ccccc3C#N)CC2)c1
- inhibition [1]: 0.075% (inactive)

Structure (SMILES): C=C/C(C)=C/[C@@]1(C)SC(=O)C(C)=C1O
- inhibition [1]: 5.01% (inactive)

Structure (SMILES): CC(C)NC[C@H](O)COc1cccc2ccccc12
- inhibition [1]: 8.72% (inactive)

Structure (SMILES): CC[N+](CC)(CC)CC(=O)Nc1c(C)cccc1C
- inhibition [1]: 6.77% (inactive)

Structure (SMILES): CCCn1cnc2c1c(=O)n(CCCCC(C)=O)c(=O)n2C
- inhibition [1]: 3.15% (inactive)

Structure (SMILES): C=C[C@H]1CN2CCC1C[C@H]2[C@H](O)c1ccnc2ccc(OC)cc12 (stereo partly specified)
- inhibition [1]: -14.7% (inactive)

Structure (SMILES): O=C(c1ccccc1)c1ccc2n1CCC2C(=O)O (stereo unspecified)
- inhibition [1]: -6.13% (inactive)

Structure (SMILES): C#CCN(C)CCCOc1ccc(Cl)cc1Cl
- inhibition [1]: 24.1% (inactive)

Structure (SMILES): N#CC(Cc1ccc(O)c(O)c1)C(=O)N1CCc2ccccc21 (stereo unspecified)
- inhibition [1]: 0.886% (inactive)

Structure (SMILES): Nc1ncnc2c1c(-c1ccc(Oc3ccccc3)cc1)cn2C1CCCC1
- inhibition [1]: 35.3% (inactive)

Structure (SMILES): Fc1ccc(C(OCCCc2cnc[nH]2)c2ccc(F)cc2)cc1
- inhibition [1]: -0.416% (inactive)

Structure (SMILES): CC(C)(C)c1ccc(S(=O)(=O)/C=C/C#N)cc1
- inhibition [1]: 155% (active)

Structure (SMILES): OC[C@H]1O[C@@H](n2cnc3c(NCCc4ccccc4)ncnc32)C(O)[C@H]1O (stereo partly specified)
- inhibition [1]: -17% (inactive)

Structure (SMILES): CC(=O)O[C@H]1CC2(C)[C@@H](C[C@@H](O)[C@H]3[C@@]4(C)CC[C@@H](O)[C@@H](C)[C@@H]4CC[C@@]32C)C1=C(CCC=C(C)C)C(=O)O (stereo partly specified)
- inhibition [1]: 1.57% (inactive)

Structure (SMILES): CCN(CC)CCCC(C)Nc1c2ccc(Cl)cc2nc2ccc(OC)cc12 (stereo unspecified)
- inhibition [1]: 16.9% (inactive)

Structure (SMILES): Cc1nc2c(OCc3ccccc3)cccn2c1CC#N
- inhibition [1]: 3.47% (inactive)

Structure (SMILES): O=C1c2c(O)cc(O)cc2OC(c2ccc(O)c(O)c2)C1O (stereo unspecified)
- inhibition [1]: -16.9% (inactive)

Structure (SMILES): CCN1CCC[C@H]1CNC(=O)c1cc(S(N)(=O)=O)ccc1OC
- inhibition [1]: 3.94% (inactive)

Structure (SMILES): COc1ccc(NC(=O)/C=C/c2ccc(Cl)cc2)cc1
- inhibition [1]: 6.25% (inactive)

Structure (SMILES): CN(C)c1ccc(/C=C2\C(=O)Nc3ccccc32)cc1
- inhibition [1]: 4.05% (inactive)

Structure (SMILES): Cc1c(C)c2c(c(C)c1O)CCC(C)(CN1CCN(c3cc(N4CCCC4)nc(N4CCCC4)n3)CC1)O2 (stereo unspecified)
- inhibition [1]: 6.96% (inactive)

Structure (SMILES): CCCCCN(CCCCC)C(=O)C(CCC(=O)O)NC(=O)c1ccc(Cl)c(Cl)c1 (stereo unspecified)
- inhibition [1]: -0.994% (inactive)

Structure (SMILES): CN[C@H](CC(C)C)C(=O)N[C@H]1C(=O)N[C@@H](CC(N)=O)C(=O)N[C@H]2C(=O)N[C@H]3C(=O)N[C@H](C(=O)N[C@H](C(=O)O)c4cc(O)cc(O)c4-c4cc3ccc4O)[C@H](O)c3ccc(c(Cl)c3)Oc3cc2cc(c3O[C@@H]2O[C@H](CO)[C@@H](O)[C@H](O)[C@H]2O[C@H]2C[C@](C)(N)[C@H](O)[C@H](C)O2)Oc2ccc(cc2Cl)[C@H]1O
- inhibition [1]: 15.1% (inactive)

Structure (SMILES): C/C=C1\C(=O)CC2C3CCC4=CC(=O)CC[C@]4(C)C3CC[C@]12C (stereo partly specified)
- inhibition [1]: 0.131% (inactive)

Structure (SMILES): CC1=C(/C=C/C(C)=C/C=C/C(C)=C/C(=O)Nc2ccc(O)cc2)C(C)(C)CCC1
- inhibition [1]: 1.68% (inactive)

Structure (SMILES): CC(=O)SC1CC2=CC(=O)CC[C@]2(C)C2CC[C@@]3(C)C(CC[C@@]34CCC(=O)O4)C12 (stereo partly specified)
- inhibition [1]: 3.21% (inactive)

Structure (SMILES): CSc1ccc(C(=O)c2[nH]c(=O)[nH]c2C)cc1
- inhibition [1]: -1.05% (inactive)

Structure (SMILES): Oc1ccc(O)cc1
- inhibition [1]: 0.661% (inactive)

Structure (SMILES): CN(C)CC/C=C1\c2ccccc2COc2ccccc21
- inhibition [1]: 6.63% (inactive)

Structure (SMILES): NC(=NCCC[C@H](N)C(=O)O)NO
- inhibition [1]: -1.45% (inactive)

Structure (SMILES): Cc1ncc([N+](=O)[O-])n1CCO
- inhibition of aggregation [2]: 7.7% (inactive)
- nuclei count [2]: 76.5%
- inhibition [3]: -67% (inactive)
- nuclei count [3]: 110%
- z-score [4, 13]: 0.289
- z-score [4, 14]: -1.84
- z-score [4, 15]: 1.07
- inhibition [5]: -5.24% (inactive)
- fluorescence slope [6]: -0.491 (inactive)
- NADPH fluorescence slope [7]: -8.5e-05 (inactive)
- slope [8]: 0.00488 (inactive)
- outcome [9]: inactive
- inhibition [1]: 1.99% (inactive)
- inhibition [10]: 8% (inactive)
- inhibition [11]: 25.4% (inactive)

Structure (SMILES): CC(=O)O[C@]1(C(C)=O)CC[C@H]2[C@@H]3C=C(Cl)C4=CC(=O)CC[C@]4(C)[C@H]3CC[C@@]21C
- inhibition of aggregation [2]: -13.1% (inactive)
- nuclei count [2]: 100%
- inhibition [3]: -108% (inactive)
- nuclei count [3]: 126%
- z-score [4, 13]: -0.773
- z-score [4, 14]: -0.174
- z-score [4, 15]: -0.613
- inhibition [5]: 5.79% (inactive)
- fluorescence slope [6]: -0.438 (inactive)
- NADPH fluorescence slope [7]: -6.7e-05 (inactive)
- slope [8]: 0.00452 (inactive)
- inhibition [1]: 8.01% (inactive)
- inhibition [10]: -5.93% (inactive)
- inhibition [11]: 38.2% (inactive)

Structure (SMILES): Cc1cc(C(C)(C)C)cc(C)c1CC1=NCCN1
- inhibition of aggregation [2]: 8.7% (inactive)
- nuclei count [2]: 94.6%
- inhibition [3]: -76.9% (inactive)
- nuclei count [3]: 129%
- z-score [4, 13]: 0.444
- z-score [4, 14]: -0.489
- z-score [4, 15]: -0.727
- inhibition [5]: 5.79% (inactive)
- fluorescence slope [6]: -0.464 (inactive)
- NADPH fluorescence slope [7]: -7.1e-05 (inactive)
- slope [8]: 0.00474 (inactive)
- outcome [9]: inactive
- inhibition [1]: -10% (inactive) and -5.2% (inactive)
- inhibition [10]: 2.07% (inactive)
- inhibition [11]: 45.9% (inactive)

Structure (SMILES): CN(C)CCOC(C)(c1ccccc1)c1ccccn1 (stereo unspecified)
- inhibition of aggregation [2]: 21.5% (inactive)
- nuclei count [2]: 111%
- inhibition [3]: -17.5% (inactive)
- nuclei count [3]: 132%
- z-score [4, 13]: -0.381
- z-score [4, 14]: 0.211
- z-score [4, 15]: -0.829
- inhibition [5]: 33% (inactive)
- fluorescence slope [6]: -0.52 (inactive)
- NADPH fluorescence slope [7]: 2.3e-06 (inactive)
- slope [8]: 0.00491 (inactive)
- outcome [9]: inactive
- inhibition [1]: -2.11% (inactive) and -8.4% (inactive)
- inhibition [10]: 2.29% (inactive)
- inhibition [11]: 19.2% (inactive)

Structure (SMILES): CCCOc1ccc2nc(NC(=O)OC)[nH]c2c1
- inhibition of aggregation [2]: -14.5% (inactive)
- nuclei count [2]: 98.6%
- inhibition [3]: -34% (inactive)
- nuclei count [3]: 126%
- z-score [4, 13]: 0.515
- z-score [4, 14]: 0.392
- z-score [4, 15]: -0.582
- inhibition [5]: 1.48% (inactive)
- fluorescence slope [6]: -0.47 (inactive)
- NADPH fluorescence slope [7]: -3.6e-05 (inactive)
- slope [8]: 0.00449 (inactive)
- outcome [9]: inactive
- inhibition [1]: -11.7% (inactive)
- inhibition [10]: 25.2% (inactive)
- inhibition [11]: 74.2% (active)

Structure (SMILES): COc1cc(C2C(C#N)=C(N)Oc3cc(N)ccc32)cc(OC)c1OC (stereo unspecified)
- inhibition of aggregation [2]: -94.1% (inactive)
- nuclei count [2]: 1.6%
- inhibition [3]: -83.7% (inactive)
- nuclei count [3]: 80.5%
- z-score [4, 13]: 0.957
- z-score [4, 14]: -0.28
- z-score [4, 15]: -0.643
- inhibition [5]: 2.92% (inactive)
- fluorescence slope [6]: -0.434 (inactive)
- NADPH fluorescence slope [7]: 1e-06 (inactive)
- slope [8]: 0.00523 (inactive)
- outcome [9]: inactive
- inhibition [1]: 4.51% (inactive)
- inhibition [10]: 46.4% (inactive)
- inhibition [11]: 88.5% (active)

Structure (SMILES): COc1cc(NS(=O)(=O)c2ccc(N)cc2)ncn1
- inhibition of aggregation [2]: 15.6% (inactive)
- nuclei count [2]: 100%
- inhibition [3]: -87.8% (inactive) and -123% (inactive)
- nuclei count [3]: 109% and 156%
- z-score [4, 13]: -0.758 and -0.797
- z-score [4, 14]: -0.381 and 0.601
- z-score [4, 15]: 1.83 and 0.0867
- inhibition [5]: 12.4% (inactive) and -1.98% (inactive)
- fluorescence slope [6]: -0.448 (inactive) and -0.477 (inactive)
- NADPH fluorescence slope [7]: -8.5e-05 (inactive) and -7.6e-05 (inactive)
- slope [8]: 0.00452 (inactive)
- fluorescence slope [12]: 0.00587 (inactive)
- outcome [9]: inactive
- inhibition [1]: 15.5% (inactive) and 12.3% (inactive)
- inhibition [10]: 6.56% (inactive)
- inhibition [11]: 32.2% (inactive)
